# In all, about 33,000 sequences were measured (“e-score”: median about -0.037, highest 2% from about 0.34 on). This is one part of a sample in which the highest values are shown more often than they occur.
# Target: T1, GST-Rok (full length) (Bacillus subtilis subsp. subtilis str. …, UniProt O34857 1-191)
# T1 sequence: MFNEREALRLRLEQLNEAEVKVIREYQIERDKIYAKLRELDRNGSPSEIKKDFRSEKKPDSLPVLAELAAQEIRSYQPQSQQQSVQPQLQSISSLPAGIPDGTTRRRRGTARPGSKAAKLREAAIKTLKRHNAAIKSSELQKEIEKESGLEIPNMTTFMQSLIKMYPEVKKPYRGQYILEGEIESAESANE
# Assay: protein binding microarray; Rok is a gene silencer of Bacillus subtilis; high values mean tight binding
# Conditions: protein: recombinant; tags: GST (pTH5325, pDEST15-Magic modified); dsDNA, one strand shown
# Summary of the method: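 Each has a 25-mer constant primer and a 35-mer variable part from a de Bruijn sequence of order 10, covering every non-palindromic 8-mer at least 32 times (palindromic 16). Preference for each 8-mer is given as a rank-based, unitless enrichment score (E-score). Its range runs from 0.5 (most favored) to −0.5 (most disfavored).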
row,Sequence,binding signal
1,AAGTTTTG,0.00498 E-score
2,GATATATC,0.39 E-score
3,CGTGACAA,-0.11 E-score
4,AGATAGTC,0.0258 E-score
5,AAGTTCAT,0.147 E-score
6,AAAAATAT,0.319 E-score
7,AATATGTA,0.416 E-score
8,ATACTGTA,0.34 E-score
9,AGTAATAT,0.402 E-score
10,CAAACTAA,0.378 E-score
11,GTAATTGA,0.246 E-score
12,AGTATTAT,0.358 E-score
13,CGATCTAC,0.371 E-score
14,CGTAAATA,0.343 E-score
15,CCGGTAAA,0.107 E-score
16,CGGTGAAC,0.00962 E-score
17,AGTAGAAC,0.267 E-score
18,AACGGTTC,0.108 E-score
19,AATTAAAC,0.0743 E-score
20,GAACCTAC,0.15 E-score
21,AACAGTAA,0.294 E-score
22,ATTTTACG,0.219 E-score
23,CCTATCTA,0.34 E-score
24,ACTGTGGA,-0.123 E-score
25,ACCGTACT,0.0822 E-score

row,Sequence,binding signal
1,CTATAATC,0.279 E-score
2,CTAGATGA,0.0637 E-score
3,TAATAGGA,0.202 E-score
4,AACTAATA,0.357 E-score
5,AGTACTGC,0.114 E-score
6,AGACAACG,-0.0674 E-score
7,CGATAGAA,0.344 E-score
8,CTACTATC,0.323 E-score
9,GTGGCAAC,-0.17 E-score
10,AGTAGGTA,0.404 E-score
11,CGTTCCTC,-0.0344 E-score
12,GAAGTCCC,-0.124 E-score
13,CCATCTAG,-0.0113 E-score
14,TCTATTCA,0.0926 E-score
15,ATATATCG,0.381 E-score
16,TACTTATA,0.321 E-score
17,GCTGTAAA,0.151 E-score
18,AATTAGTA,0.416 E-score
19,ACGTATAA,0.244 E-score
20,AAATAATA,0.312 E-score
21,GGTATACA,0.187 E-score
22,CAAATCTG,-0.00951 E-score
23,ACTAGAGA,-0.0107 E-score
24,AGTCTGCG,0.0274 E-score
25,TAAGGTAA,0.0381 E-score

row,Sequence,binding signal
1,TAAACCTA,0.181 E-score
2,CAATTATG,0.175 E-score
3,ATGATAGC,0.179 E-score
4,GATATAAA,0.33 E-score
5,AGTCTCTA,0.0503 E-score
6,AACGAAGC,-0.108 E-score
7,AGACCAAT,-0.0485 E-score
8,ATCGAAAC,0.0448 E-score
9,GTAGTAAA,0.348 E-score
10,AACTAAGA,0.138 E-score
11,TGCAGTAA,0.194 E-score
12,CGCAGACA,-0.162 E-score
13,AGTAGATC,0.324 E-score
14,ACGTATCA,0.0936 E-score
15,CTAGCGAC,-0.128 E-score
16,ACGAGTTG,0.149 E-score
17,ATGGTTAC,-0.167 E-score
18,AACCTTAC,0.0321 E-score
19,AGTACTAT,0.388 E-score
20,AAGCTTGT,0.0413 E-score
21,GGTACATA,0.196 E-score
22,AGGTAATC,-0.0361 E-score
23,ACCGATAC,0.117 E-score
24,CACTACAA,0.143 E-score
25,ACTAATAT,0.385 E-score

row,Sequence,binding signal
1,GTAATGGA,0.266 E-score
2,ATTTTCTC,0.264 E-score
3,GTTGGTTA,0.26 E-score
4,AACTAAAT,0.362 E-score
5,CGCCAGTA,-0.111 E-score
6,ACGCAAAC,0.106 E-score
7,AGCGGTTA,-0.138 E-score
8,CCTACTAC,0.258 E-score
9,GAGGTAGA,0.296 E-score
10,ACCTTCAG,-0.119 E-score
11,CATATGTA,0.338 E-score
12,CTAATTAC,0.329 E-score
13,ACTAATAC,0.265 E-score
14,AGTGCGTC,0.0828 E-score
15,AGTGAATG,0.0707 E-score
16,TCCACAAA,0.0863 E-score
17,AACTATAG,0.331 E-score
18,CAAGTTAA,0.0371 E-score
19,AGTAGCCA,-0.0245 E-score
20,CGACGCAA,0.0906 E-score
21,TAGCTTCA,0.13 E-score
22,GTGACGTA,0.0931 E-score
23,ATAGAATA,0.356 E-score
24,GCAGTAGC,-0.0296 E-score
25,GCCTACTA,0.0988 E-score

row,Sequence,binding signal
1,CAGTAGGC,-0.157 E-score
2,ACTAGACG,-0.0512 E-score
3,CGTTTGAA,-0.00324 E-score
4,CTCCCAAC,-0.0944 E-score
5,GAATATTC,0.417 E-score
6,GAAACCGA,-0.119 E-score
7,TAAAAATA,0.369 E-score
8,AAGTATAC,0.251 E-score
9,AAACTAGT,0.459 E-score
10,AGCGACAG,-0.152 E-score
11,CGTACTAG,0.0856 E-score
12,CAGAAATA,0.303 E-score
13,ACAAAATC,-0.0365 E-score
14,ACTGTAGA,0.373 E-score
15,CGTTCTGA,-0.0208 E-score
16,CATCTATA,0.199 E-score
17,CCATATCC,-0.0185 E-score
18,AGCACTGC,-0.181 E-score
19,GTGACGGA,-0.136 E-score
20,CTCTAGAC,-0.099 E-score
21,ATCTAGTA,0.408 E-score
22,CACAAAGC,0.0266 E-score
23,GACTTCTA,0.0634 E-score
24,AGTGGCAG,-0.029 E-score
25,CTACATTC,0.176 E-score

row,Sequence,binding signal
1,AGTACTCA,0.0122 E-score
2,AGTGATAG,0.377 E-score
3,CAATAACG,0.0291 E-score
4,AAACTCCA,-0.0432 E-score
5,CATAATAG,0.243 E-score
6,ACGTTCAA,-0.0397 E-score
7,AATAAACG,0.0748 E-score
8,CAGTGGAA,0.0127 E-score
9,ATCTACCC,0.25 E-score
10,GTATTCAA,0.0317 E-score
11,CCAGATAG,0.188 E-score
12,ACACTACA,0.276 E-score
13,ATGAGGCG,-0.173 E-score
14,TACCAGCA,0.135 E-score
15,ACGAAACT,0.337 E-score
16,ACGACATG,0.136 E-score
17,GCATTCCA,-0.149 E-score
18,AAATGTAG,0.297 E-score
19,ATGTTATA,0.35 E-score
20,ATATAGTA,0.456 E-score
21,CATATTAC,0.289 E-score
22,GCAGATAC,0.0143 E-score
23,GGCTCTAA,0.0778 E-score
24,CTTTCTAC,0.444 E-score
25,ATAGAGAT,0.0483 E-score

row,Sequence,binding signal
1,ATAATACA,0.237 E-score
2,TCCGTAGA,0.118 E-score
3,GAAATAAA,0.221 E-score
4,AACCACGT,-0.0233 E-score
5,AACTATTC,0.315 E-score
6,AATCTATA,0.384 E-score
7,GTGGTAAA,0.192 E-score
8,TATTGCAA,0.253 E-score
9,TCGCACAA,0.0863 E-score
10,GTAGTAGA,0.33 E-score
11,ACATGTAG,0.338 E-score
12,ATGAAGTC,-0.0225 E-score
13,AAATTACG,0.194 E-score
14,GGGAAATA,0.127 E-score
15,ATACATCA,0.191 E-score
16,TATGGTCA,-0.0127 E-score
17,AATACTAT,0.359 E-score
18,AATAATGC,0.352 E-score
19,GATTCACA,0.0605 E-score
20,CATTATAA,0.228 E-score
21,ATACAAAC,0.354 E-score
22,TATAACCA,0.27 E-score
23,ATAATTTA,0.397 E-score
24,AAGATTAG,0.197 E-score
25,ATCAATTG,0.221 E-score

row,Sequence,binding signal
1,ATCTACGG,0.158 E-score
2,CCTAGTTA,0.209 E-score
3,AAATTCTC,0.0375 E-score
4,GCTAGTGA,0.0873 E-score
5,ATTACGAG,0.154 E-score
6,ACTATAGG,0.0843 E-score
7,AGAATCCT,0.0705 E-score
8,ACTAGTTC,0.329 E-score
9,AACTAGGG,-0.00258 E-score
10,AACGTAGT,0.0637 E-score
11,ACATGTAC,0.358 E-score
12,GGGTAGAC,-0.127 E-score
13,CGATAGTC,-0.0533 E-score
14,CTGCGAGA,-0.11 E-score
15,ACTAGTCT,0.248 E-score
16,TGCCAGCA,0.156 E-score
17,CCATTTAC,0.0848 E-score
18,ATAACTTA,0.265 E-score
19,CGCGATGC,-0.0559 E-score
20,AAATACTA,0.454 E-score
21,ACTTGTAC,0.345 E-score
22,ATTACCTC,0.167 E-score
23,AAATTACA,0.301 E-score
24,GCGGTAGC,0.0476 E-score
25,ATAGTCTC,0.0365 E-score

row,Sequence,binding signal
1,GAATGGCC,-0.15 E-score
2,ACAGATAT,0.153 E-score
3,AGCTACAA,0.205 E-score
4,CACCAGTA,-0.00869 E-score
5,ACGAACGA,-0.116 E-score
6,GCGCGGTA,0.073 E-score
7,ATAGGTCA,0.156 E-score
8,CTTATTAC,0.299 E-score
9,GGTATAAA,0.383 E-score
10,GAATTCTC,-0.0203 E-score
11,ACCCTAAA,0.024 E-score
12,ACTGCCGC,-0.152 E-score
13,AGCGGCTC,-0.196 E-score
14,ACTAATAG,0.227 E-score
15,AATAGTTA,0.372 E-score
16,GGGTAAAA,0.184 E-score
17,ACTTTTAC,0.224 E-score
18,AACGAATT,0.325 E-score
19,TATAGTAA,0.389 E-score
